# Screening data: PubChem BioAssay, The Scripps Research Institute Molecular Screening Center
# PAFAH1B3 inh: blocks human PAF acetylhydrolase 1B catalytic subunit 3; recombinant PAFAH1B3, FP-rhodamine probe, fluorescence polarization; Q15102; inhibition, % at 3.39 µM; AID 492972; 0.28% of 340,000 active;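 active means inhibition above the screen-wide average of all tested compounds plus 3 SD, cut at about 25% in these data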;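 further: 0% = enzyme with DMSO only and 100% = wells lacking PAFAH1B3 protein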
# PAFAH2 inh: inhibitors of human PAFAH2; 0.99% of 340,000 active; AID 492956; inhibition, % at 3.39 µM; recombinant PAFAH2, FP-rhodamine activity probe, fluorescence polarization; Q99487;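 active means inhibition above the mean over all tested compounds plus 3 SD, cut at about 30% in these data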;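 further: inhibitors block probe labeling of enzyme so polarization drops; 0% = enzyme with DMSO and 100% = wells lacking PAFAH2 protein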
# Fam108B inh: blocks mouse Fam108B hydrolase in RBBP9 counter-screen; recombinant Fam108B, FP-Rh probe fluorescence polarization; inhibition, % at 9.51 µM; 0.33% of 300,000 active; AID 1947;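 active means inhibition above the screen mean inhibition plus 3 SD, computed separately per campaign, cut at about 18% in these data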;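 further: inhibitors lower polarization as less probe binds the enzyme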
# PME-1 primary: PME-1 (human) inhibition; inhibition, % at 5.9 µM; recombinant PME-1, FP-Rh probe fluorescence polarization; 0.53% of 320,000 active; AID 2130;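 active means inhibition above the campaign mean of all compounds plus 3 SD, cut at about 26% in these data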;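 further: competitive labeling of PME-1 active site by serine hydrolase directed probe; 0% = PME-1 with DMSO and 100% = wells lacking PME-1 enzyme; inhibitors block probe labeling so polarization falls and inhibition rises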
# pPAFAH inh: pPAFAH (human) enzyme inhibition; Q13093; recombinant pPAFAH, FP-rhodamine probe fluorescence polarization; inhibition, % at 3.39 µM; 1.5% of 330,000 active; AID 463082;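 active means inhibition above the mean inhibition across the screen plus 3 SD, cut at about 25% in these data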;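 further: inhibitors block binding of the rhodamine activity-based probe so polarization drops; 0% = enzyme with DMSO and 100% = wells lacking pPAFAH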
# Target sequence (Q13093 whole entry, looked up): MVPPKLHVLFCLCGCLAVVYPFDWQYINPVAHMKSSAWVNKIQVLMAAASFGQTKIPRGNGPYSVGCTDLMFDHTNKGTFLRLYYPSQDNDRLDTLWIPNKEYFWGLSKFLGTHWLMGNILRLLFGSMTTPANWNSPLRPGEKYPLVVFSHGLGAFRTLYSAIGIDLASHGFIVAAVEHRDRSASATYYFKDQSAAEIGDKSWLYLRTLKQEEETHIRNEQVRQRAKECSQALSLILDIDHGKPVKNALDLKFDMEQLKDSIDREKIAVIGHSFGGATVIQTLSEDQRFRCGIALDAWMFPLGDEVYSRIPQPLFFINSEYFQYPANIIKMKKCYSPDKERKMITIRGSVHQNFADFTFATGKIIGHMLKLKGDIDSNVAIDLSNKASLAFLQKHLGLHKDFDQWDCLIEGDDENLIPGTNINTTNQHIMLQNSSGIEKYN
# PAFAH1B2 FP inh: PAFAH1B2 (human) inhibition | recombinant PAFAH1B2, FP-rhodamine activity probe, fluorescence polarization | 1.2% of 340,000 active | P68402 | inhibition, % at 3.39 µM;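 active means inhibition above the mean of all tested compounds plus 3 SD, cut at about 24% in these data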;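 further: 0% = enzyme with DMSO and 100% = wells lacking PAFAH1B2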
# * marks the source's active call; other numbers are inactive results; nt = no result shown. Shown are actives, neighbours in structure and some others; about 2.8% of the full set was active somewhere.
SMILES,PAFAH1B3 inh,PAFAH2 inh,Fam108B inh,PME-1 primary,pPAFAH inh,PAFAH1B2 FP inh
CCOc1ccc(CN(C)C(=O)c2ccc(S(=O)(=O)N(C)c3ccccc3OC)cc2)cc1,2,2,nt,1,1,5
COC(=O)c1c(-c2ccccc2)csc1NC(=O)c1ccco1,9,-5,2,-1,1,-3
CCOC(=O)C(Cc1c[nH]c2cc([N+](=O)[O-])ccc12)(NC(C)=O)C(=O)OCC,4,6,nt,nt,nt,2
CCOc1ccccc1OCCCC(=O)NNC(=O)c1nn(C)c(=O)c2ccccc12,2,0,nt,2,-7,7
COC/C=C/C1=CC2=CC(=O)C(C)(OC(=O)c3ccco3)C(=O)C2=CO1 (centres undefined),nt,nt,9,-4,53*,nt
CCN(c1ccccc1)S(=O)(=O)c1ccc(OC)c(NS(=O)(=O)c2cccs2)c1,0,4,-1,3,10,30*
O=C(NC12CC3CC(CC(C3)C1)C2)c1cccnc1,-2,1,-3,-1,2,8
Nc1ccc(C(=O)O)cc1,3,-3,5,1,4,5
COc1cc(/C=N/NC(=O)c2cc(-c3ccccc3)sc2N)cc(OC)c1OC,nt,nt,15,8,26*,nt
O=C1NC[C@@H](c2ccccc2)OC(=O)[C@@H](Cc2ccc(F)cc2)C/C=C\C[C@@H]1CC(=O)N(CCO)Cc1ccccc1,-3,11,nt,nt,26*,64*
O=C(Cc1ccc(S(=O)(=O)N2CCOCC2)s1)Nc1nc2c(s1)CCCC2,6,4,6,-7,32*,-2
Nc1nnc(CC(=O)N/N=C/c2cccc(OCCOc3ccccc3)c2)s1,2,18,-10,-35,-8,1
Cc1csc(CNc2ncnc3ccc(-c4cccnc4)cc23)c1,-4,-3,nt,nt,3,1
O=C(COC(=O)C1=COCCO1)Nc1c(F)cccc1F,2,9,1,-4,-2,1
COc1ccc(NS(=O)(=O)c2cccc(C(=O)NNC(=O)CNC(=O)c3cccc(C)c3)c2)cc1,7,-6,-4,-2,34*,0
COc1ccc(C2c3c(oc4ccc(Cl)cc4c3=O)C(=O)N2CCN2CCOCC2)cc1 (centres undefined),5,0,3,-1,11,3
O=C(O)/C(=C\c1ccc(Cl)c([N+](=O)[O-])c1)c1ccc(S(=O)(=O)N2CCCC2)s1,10,22,nt,0,20,11
CCCCNC(=O)COC(=O)c1cc(Br)ccc1Cl,6,16,2,-4,3,4
COc1ccc(/C=C2/CSC/C(=C/c3ccc(OC)c(OC)c3)C2=O)cc1OC,0,7,nt,nt,nt,-1
CN(C)c1ccc(C=C(c2nnnn2-c2ccccc2)c2nnnn2-c2ccccc2)cc1,6,5,5,3,1,0
COC(=O)\C(C(C)=O)=C(/C=C/C=C/C=C/N(C)C)N(C)C,-5,-2,1,-9,32*,-4
Cc1ccc(NC(=O)Cc2nnc(SCC(=O)NC3=NCCS3)n2C)cc1,0,0,0,-3,2,0
Nc1cccc2cc(S(=O)(=O)O)ccc12,49*,30*,nt,nt,nt,31*
CCCn1cnc2cc(NCc3ccc(Br)cc3)ccc21,6,1,0,7,10,37*
CCCCN(CCCNC(=O)C1CCN(S(=O)(=O)CC)CC1)c1ccccc1,-2,5,4,4,28*,3
SMILES,PAFAH1B3 inh,PAFAH2 inh,Fam108B inh,PME-1 primary,pPAFAH inh,PAFAH1B2 FP inh
CCCCC[C@@H]1C=C(C(=O)O)[C@H](c2ccc(Br)cc2)N1S(=O)(=O)c1ccc(C)cc1,0,4,nt,nt,4,27*
CCC(=O)OC1(C)C(=O)C=C2C=C(c3ccc(C#N)cc3)OC=C2C1=O (centres undefined),18,11,-1,1,33*,7
COc1cc(/C=C2\S/C(=N/S(=O)(=O)c3ccc(C)cc3)NC2=O)c([N+](=O)[O-])cc1OC,15,1,0,-2,14,15
CN(CC(=O)Nc1ccccc1Br)C(=O)CN1CCN(Cc2cccc(Cl)c2)CC1,8,-4,nt,nt,4,4
CCOc1ccc(OC(=O)NC(c2ccccc2)C(Cl)(Cl)Cl)cc1 (centres undefined),2,5,-1,-1,1,26*
COCCn1c(C)cc(C(=O)COC(=O)c2ccc3c(c2)NC(=O)CS3)c1C,6,3,0,-7,5,3
Cc1ccc(S(=O)(=O)N2CCN(C(=S)NCCc3ccccc3)CC2)cc1,10,2,-1,9,0,45*
C[N+]1(CCOc2ccc([N+](=O)[O-])cc2)CCOCC1,9,6,1,0,-1,-7
COc1ccccc1/C=C1\SC(=S)N(CCC(=O)Nc2ccc(C(=O)O)c(O)c2)C1=O,6,-1,0,-19,18,8
C[C@H]1COC(=O)[C@@H](Cc2ccc(F)cc2)C/C=C\C[C@@H](CC(=O)N[C@@H](CO)Cc2ccccc2)C(=O)N1,4,3,nt,nt,2,25*
Cc1cc(C)c(S(=O)(=O)N(CC(=O)N2CCCC2)C2CCCCC2)c(C)c1,11,2,2,1,4,1
Cc1ccc(NC(=O)CN(C)C(=O)c2cc(-c3ccco3)nc3ccccc23)cc1,2,3,0,-12,32*,1
CCC(Oc1ccccc1)C(=O)Nc1nnc(S(=O)(=O)Nc2ccccc2)s1 (centres undefined),0,1,-2,-1,33*,8
O=C(c1ccc(Oc2ccccc2)cc1)c1nc2c(n1O)CCCC2,0,3,5,2,31*,6
CCC1=NN2C(=N)/C(=C\c3cccn3-c3ccc(Cl)cc3)C(=O)N=C2S1,1,5,-2,-3,3,42*
CCCNC(=O)c1ccc2c(=O)c(O)c(-c3cccc(Br)c3)[nH]c2c1,17,-20,7,17,28*,19
CCCNC(=O)COC(=O)CCC(=O)c1ccc(F)cc1,3,-5,1,-3,2,2
COc1ccc2nc(Nc3sc4c(c3C(N)=O)CCCC4)sc2c1,19,0,4,24,26*,10
N#CC1=C(N)Oc2ccc3ccc(O)cc3c2C1c1ccsc1 (centres undefined),114*,98*,nt,nt,nt,93*
O=C(COC(=O)Cc1ccsc1)Nc1ccc(Cl)cn1,5,3,nt,1,28*,2
CN(CC(=O)Nc1ccc(Cl)c(C(F)(F)F)c1)C(=O)CCCNC(=O)c1ccc(Cl)cc1,3,1,nt,0,31*,53*
CN(CCOc1ccc(Cl)cc1)C(=O)c1cc(-c2ccco2)nc2ccccc12,2,7,3,-2,26*,11
N#C/C(=C(/O)COC(=O)c1ccc(C#N)cc1)c1nc2ccccc2s1,8,12,6,14,25*,6
COc1ccc(-c2noc(N3CCC(C(=O)N(C)c4ccccc4)CC3)n2)cc1,0,6,12,-11,3,1
Fc1ccc(C2=Nc3cccc4cccc(c34)N2)cc1,12,1,7,3,12,-2
